According to PubChem BioAssay AID651957 (The Scripps Research Institute Molecular Screening Center, 2012):
Among all 370,000 compounds or so, about 620 (0.17%) were called active. The sample holds actives, similar compounds and a random draw of the others, so the mix is not that of the screen. Values without a mark were called inactive.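 The calls were made as follows: active = inhibition above the mean inhibition of all tested compounds plus 3 SD, set per campaign (cut at about 52% in these data); inactive = the rest.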

Molecular target: Nuclear receptor coactivator 2 (Homo sapiens) (UniProt Q15596)
Experiment: inhibition of GAL4-SRC2 driven luciferase reporter, primary screen, SRC2 inhibitor project, cell-based, luminescence (AID 651957);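 also: 0% = DMSO treated cells and 100% = cells given Gossypol at 36 µM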
Details: HEK293 GAL4-SRC2 luciferase reporter, at 9 µM, hits give high values

Chain of Nuclear receptor coactivator 2 (Homo sapiens) (Q15596 whole entry, looked up, the tested form may be a part): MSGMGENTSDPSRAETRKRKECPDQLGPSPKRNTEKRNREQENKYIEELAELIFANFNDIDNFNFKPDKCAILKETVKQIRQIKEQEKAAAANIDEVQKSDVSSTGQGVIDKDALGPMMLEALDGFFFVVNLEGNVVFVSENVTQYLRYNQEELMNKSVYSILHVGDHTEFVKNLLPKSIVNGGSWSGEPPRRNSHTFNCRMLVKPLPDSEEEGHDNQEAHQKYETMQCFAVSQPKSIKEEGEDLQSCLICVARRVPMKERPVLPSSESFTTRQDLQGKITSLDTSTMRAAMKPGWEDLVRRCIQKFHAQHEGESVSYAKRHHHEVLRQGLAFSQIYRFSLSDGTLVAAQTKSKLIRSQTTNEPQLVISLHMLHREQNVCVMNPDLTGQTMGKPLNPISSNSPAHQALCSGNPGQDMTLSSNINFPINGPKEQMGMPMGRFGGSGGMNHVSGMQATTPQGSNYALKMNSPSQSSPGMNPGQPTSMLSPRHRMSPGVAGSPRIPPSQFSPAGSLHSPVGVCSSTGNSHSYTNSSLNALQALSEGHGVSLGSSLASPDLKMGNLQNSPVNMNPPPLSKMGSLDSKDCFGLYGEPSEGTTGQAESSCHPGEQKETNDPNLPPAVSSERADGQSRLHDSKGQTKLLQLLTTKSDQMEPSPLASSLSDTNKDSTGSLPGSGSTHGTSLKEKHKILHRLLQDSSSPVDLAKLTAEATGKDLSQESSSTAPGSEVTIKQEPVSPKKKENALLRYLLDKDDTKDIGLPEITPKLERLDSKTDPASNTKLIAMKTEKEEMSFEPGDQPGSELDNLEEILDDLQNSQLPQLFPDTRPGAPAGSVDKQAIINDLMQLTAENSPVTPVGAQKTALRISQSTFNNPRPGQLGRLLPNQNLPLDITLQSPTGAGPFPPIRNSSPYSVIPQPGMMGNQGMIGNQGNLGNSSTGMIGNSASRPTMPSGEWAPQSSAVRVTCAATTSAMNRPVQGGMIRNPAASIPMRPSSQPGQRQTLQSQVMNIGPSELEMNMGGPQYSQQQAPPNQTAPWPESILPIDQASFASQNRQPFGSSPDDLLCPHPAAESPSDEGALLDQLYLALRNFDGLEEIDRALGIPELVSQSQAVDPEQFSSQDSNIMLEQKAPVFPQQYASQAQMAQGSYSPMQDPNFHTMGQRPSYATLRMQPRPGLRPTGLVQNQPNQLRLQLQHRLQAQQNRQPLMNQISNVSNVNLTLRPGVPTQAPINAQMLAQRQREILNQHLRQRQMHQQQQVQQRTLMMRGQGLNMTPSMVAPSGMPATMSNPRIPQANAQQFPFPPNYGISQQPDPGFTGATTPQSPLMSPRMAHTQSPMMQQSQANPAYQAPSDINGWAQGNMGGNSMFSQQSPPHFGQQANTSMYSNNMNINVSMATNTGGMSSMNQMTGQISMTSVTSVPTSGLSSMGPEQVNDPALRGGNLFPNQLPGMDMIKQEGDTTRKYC

Compound | inhibition
CN(c1ccc2nc3ccccc3c(=O)n2n1)C1CCCCC1 | 72.1% (active)
COc1ccc(NC(=O)CCCN2C(=O)C(c3ccccc3)Oc3cccnc32)cc1 (configuration not stated) | 2.65%
CC1(C)CC(=O)c2sc(N)nc2C1 | 3.79%
Cc1nc(-c2ccccc2)cn2c1nc1ccccc12 | 7.57%
Cc1ccccc1NC(=O)Cn1nnc(-c2ccccc2F)n1 | 11.4%
Cc1nnc(NC(=O)CSc2nccn2-c2cccc(C)c2C)s1 | -5.88%
C=CCN1C(=O)[C@H](CC(=O)NCCCN2CCCC2=O)[C@@]2(C(=O)OCC)CCCC=C12 | -13.7%
CN(CCC(=O)Nc1cc(S(=O)(=O)N(C)C)ccc1Cl)CC(=O)Nc1ccc(F)cc1 | -17.9%
Cc1ccc(CS(=O)(=O)c2ncc(Cl)c(C(=O)Nc3nnc(C)s3)n2)cc1 | 64% (active)
OCCCNc1nccc(-c2cc(Nc3cccc(Cl)c3)ncn2)n1 | 56.3% (active)
COc1ccc(S(=O)(=O)Nc2ccc(F)cc2)c(C)c1C | -27.1%
COc1ccc(S(=O)(=O)N2CCc3ccccc32)cc1C(=O)Nc1cc(S(C)(=O)=O)ccc1Cl | -10.2%
NNC(=O)C1CC(O)CN1S(=O)(=O)c1ccc(Cl)cc1 (configuration not stated) | 23.4%
COc1ccc(N2CCN(CCNS(=O)(=O)c3ccc([N+](=O)[O-])cc3)CC2)cc1 | 9.36%
O=C(Nc1ccc(N2CCCCC2)cc1)c1cc(S(=O)(=O)N2CCOCC2)ccc1F | 10.1%
O=C1NC(c2ccccc2)Cc2ccncc21 (configuration not stated) | 58.9% (active)
Cc1ccc(NC(=O)Nc2cc(C)nn2-c2ccccc2)cc1 | -32.3%
C#CCNC(=O)C[C@H]1C[C@@]2(C(=O)OC)C(=C[C@H](C(C)C)O[C@@H]2C2CC2)N(Cc2ccco2)C1=O | 14.7%
C=CCNC(=O)c1sc(SC)cc1-c1ccc(Cl)cc1 | 3.88%
COc1ccc(OC)c(CNC(=O)c2cc(=O)[nH]c3ccc(S(=O)(=O)N4CCCC4)cc23)c1 | -15.1%
Cc1nnnn1/C(=C\c1ccccc1)C(=O)OCC(=O)N1CC2(C)CC1CC(C)(C)C2 (configuration not stated) | 32.3%

Compound | inhibition
COc1ccc(-c2cc(-c3nnc(SCc4ccc([N+](=O)[O-])cc4)n3N)[nH]n2)cc1 | -26.2%
CCOC(=O)CN(C(=O)COc1nc(C)cc(C)c1C#N)c1ccc(Cl)cc1 | -18%
Cc1cc(N2CCN(C(=O)OC(C)(C)C)C[C@H]2C)ccc1N1CCN(Cc2ccccc2)[C@H](C)C1 | -2.83%
O=C(NCc1ccccn1)[C@@H]1CCCN1C(=O)[C@@H]1CCCN1C(=O)c1ccccc1 | -0.2%
COc1ccc(NC(=O)CN2C(=O)CSC2=O)cc1 | -15.1%
Cc1ccc(-c2cn3cc(C)ccc3n2)cc1 | 72.6% (active)
Cc1cccc(Nc2nc3c(S(=O)(=O)c4ccccc4)nnn3c3ccccc23)c1C | 6.13%
COCCC(=O)Nc1ccc2c(c1)CN(C(=O)CCOC)CC2 | 9.25%
Cc1ccc(-n2c(SCC(=O)Nc3ccc(S(=O)(=O)Nc4nccs4)cc3)nnc2-c2ccccn2)cc1 | 9.13%
c1csc(-c2nnc(SCc3nc4ccccc4[nH]3)o2)c1 | 4.24%
CCNC(=S)N1CCC(c2nc3cc(C)c(C)cc3[nH]2)CC1 | -32.6%
O=C(Nc1ccccc1)N1CCN(Cc2nc3ccccc3c(=O)[nH]2)CC1 | -10.6%
CCOc1ccc(NC(=O)COC(=O)C2CCC(=O)N2)c([N+](=O)[O-])c1 (configuration not stated) | -12.2%
COc1ccc(C(C#N)=C2C=CC(=NO)c3ccccc32)cc1 | 23.7%
OCC[C@H]1C[C@H](O)[C@@H](O)[C@]2(CCc3ccccc3O2)O1 | 3.27%
CC(=O)c1cc(-c2ccc3ccccc3c2)c(=O)n2c1CCC2 | -32.7%
Cc1cc(Nc2ccccc2)n(C(=O)c2ccc(N)cc2)n1 | 62% (active)
CC1=CC(C)(C)Nc2ccc(OC(=O)CN3C(=O)C4CCCCC4C3=O)cc21 (configuration not stated) | 52.7% (active)
CC(=O)C1=C(C)N(Cc2ccccc2)C(=S)NC1c1cccc(Br)c1 (configuration not stated) | -0.56%
CC(C)(C)OC(=O)NCc1cc(F)ccc1/C=C/S(=O)(=O)NCCc1ccccc1 | 4.87%
CCOc1ccc(S(=O)(=O)NCCCn2ccnc2)cc1NC(C)=O | 12.2%

Compound | inhibition
Clc1ccc(Cl)c(Oc2ccc(Oc3nc(Cl)ccc3Cl)cc2)n1 | -10%
CCCCOCCCNC(=O)C[C@H]1C[C@@]2(C(=O)OC)C(=C[C@H](COCc3ccccc3)O[C@@H]2C)N(Cc2cccc3ccccc23)C1=O | 6.59%
CN(c1ccc(OCC(=O)OCC(=O)Nc2cccc([N+](=O)[O-])c2)cc1)S(=O)(=O)c1ccc(F)cc1 | 5.05%
Cc1nc(N)nc(SCc2ccc([N+](=O)[O-])cc2)c1N | -3.96%
Cc1nc(=O)c(-c2ccccc2)c(C)n1-c1ccc(Br)cc1 | -29.2%
CCC(c1ccc(NC(=O)OC(C)(C)C)cc1)c1cc(OC)cc(OC)c1 (configuration not stated) | 11.3%
Cc1ccccc1NC(=O)COC(=O)c1ccc(Sc2ncn[nH]2)c([N+](=O)[O-])c1 | -15.7%
COc1ccc(CN2C(=O)N3Cc4cc(OC)ccc4C3CS2(=O)=O)cc1 (configuration not stated) | 15.8%
CCOC(=O)C1C(=O)C=C(c2ccc(OC)cc2)CC1c1ccco1 (configuration not stated) | -4.74%
Cc1ccccc1NC(=O)c1nn(-c2ccc(F)c(F)c2)ccc1=O | 1.35%
CC(C)CC(CCc1ccccc1)OS(N)(=O)=O (configuration not stated) | -15.3%
CCCCOCCCNC(=O)C[C@H]1C[C@@]2(C(=O)OC)C(=C[C@H](C(C)(C)C)O[C@@H]2C)N(CCc2ccc(OC)c(OC)c2)C1=O | 1.08%
Cc1[nH]n(C(N)=S)c(=O)c1N=Nc1ccc(Cl)cc1Cl | -13.3%
Cc1cccc(NC(=O)c2cc3c(C)nn(-c4ccccc4)c3s2)c1 | 0.27%
COC(=O)C1=C(C)N(Cc2cccc(C(F)(F)F)c2)C(=NCc2cccc(C(F)(F)F)c2)NC1c1ccccc1C(F)(F)F (configuration not stated) | -30.7%
CCOC(=O)c1sc(N)c(C#N)c1COC(=O)C1=COCCO1 | 7.27%
Cc1csc(NC(=O)CN2CCCCCC2)n1 | -13.9%
C[C@H](NC(=O)C1CC(=O)N(c2ccc3c(c2)OCO3)C1)C(=O)NCc1ccco1 (some centres not stated) | -21.3%
CCOC(=O)[C@]12CCCCC/C=C\1N(Cc1ccc(OC)cc1)C(=O)[C@H]2CC(=O)N1CCOCC1 | 8.19%
COC(=O)c1cc(S(=O)(=O)N2CCN(c3ccccc3C)CC2)cn1C | 20.3%
